# Assay results as given in ChEMBL document CHEMBL3988442, “University of Dundee, Small-Polar-MMV Screening Library” (2021).
# The campaign covered roughly 48,000 compounds. About 13,000 (27%) showed an effect of 50% or more. The list shows a part of the results.
# Test system: Wolbachia pipientis
# Assay: Anti-Wolbachia Cell-Based Screen
# Format: functional
# Set-up: scale not given: in the data most compounds retested in dose-response had high values
# Conditions: 5 µM
row,Compound,Percent Effect
1,CN(Cc1noc2c1CCCC2)C(=O)Cn1cnc2ccccc2c1=O,0.7727%
2,CCOC(C)c1noc(CN2CCN(Cc3cccc(F)c3)CC2)n1 (stereo unspecified),-0.1841%
3,Cc1ccc(F)c(OC2CCCN(c3cnn(C)c3)C2=O)c1 (stereo unspecified),-6.274%
4,Cc1n[nH]c(C)c1C1CCCN1C(=O)CNC(=O)C(C)(C)C (stereo unspecified),1.097%
5,COc1ccc(-c2cn3c(n2)CO[C@@H](CNCc2ccccn2)C3)cc1,-5.771%
6,O=C(N[C@@H]1CN(c2ncccn2)C[C@@H]2CCCO[C@@H]21)c1cccnc1.O=C(O)C(F)(F)F.O=C(O)C(F)(F)F,-5.975%
7,CC(C)c1nc(CN2CCOC(CNc3cccnn3)C2)cs1 (stereo unspecified),87.62%
8,CC(=O)c1cc(CC(=O)N2CCN(S(=O)(=O)c3ccccc3)CC2)cs1,-20.85%
9,O=C(CCCn1cncn1)NC1(c2ccccc2)CCC1,-7.229%
10,CC(c1ccccn1)N(C)Cc1ccc(CCC(C)(C)O)cc1 (stereo unspecified),6.636%
11,CN(C)C[C@@H]1CN(C(=O)Cc2cccc(O)c2)C[C@@H]1CO,-7.089%
12,CC(C)C(=O)N1CCCC12CCN(C(=O)c1ccno1)C2 (stereo unspecified),-2.946%
13,CN(C)Cc1cc(=O)n2c(n1)CN(C(=O)Cc1cccs1)CCC2.O=C(O)C(F)(F)F,4.562%
14,N#Cc1c(SCCN2CCOCC2)sc2c(O)cc(O)nc12,143.1%
15,Cc1nnc(C(C)N(C)Cc2c(C)nn(-c3ccccc3)c2C)o1 (stereo unspecified),2.363%
16,Cc1ccc(C(=O)N(C)Cc2ccc(Br)o2)c(=O)[nH]1,131.8%
17,CC(C)(C)CCCC(=O)NS(=O)(=O)CC1CC1,-9.167%
18,O=C(NC1CC1)[C@@H]1C[C@@H]2CCN(Cc3ccccc3)C[C@H]2O1.O=C(O)C(F)(F)F,-0.327%
19,Cc1ccc2nc(C(=O)N3C[C@@H](C(=O)O)[C@H](c4ccccc4)C3)cn2c1,107.2%
20,CCN(C(=O)CN1CCCC1c1cccs1)c1ccccc1C (stereo unspecified),5.729%
21,Cc1ccc(-c2nc(C3CCN(C(=O)c4cnn(C)c4)CC3)no2)cn1,103.5%
22,CN(C)C(=O)CNC(=O)c1cc2c(s1)CCN2S(C)(=O)=O,110.9%
23,CSCc1cccc(S(=O)(=O)N2CCSCC2)c1,9.116%
24,C=Cc1cccc(CN2C[C@H]3CC[C@@H]2CN(Cc2c(C)noc2C)C3)c1,-8.639%
25,Cc1cnn(CC2CCCCN2C(=O)Cc2c(C)noc2C)c1 (stereo unspecified),117.3%
26,CC(C)(O)CSCCNC(=O)c1ccc(F)cc1Cl,-9.614%

row,Compound,Percent Effect
1,O=c1cc(CN2C[C@H]3CC[C@@H]2CN(Cc2ccccc2)C3)[nH]c(=O)[nH]1,2.734%
2,CCc1csc(C2CCCN(C(=O)c3ccc4[nH]nnc4c3)C2)n1 (stereo unspecified),100.2%
3,O=S(=O)(N1CCCC1)N1CCCCC1CCc1ccccc1 (stereo unspecified),1.463%
4,CCCC(=O)N1Cc2ccccc2CC2(CCN(C)C2)C1 (stereo unspecified),117.7%
5,CC(=O)c1ccc(NC(=O)C(NC(=O)Nc2ccccc2)C(C)C)cc1 (stereo unspecified),128.1%
6,COc1cc(C)nc(N2CCN(C(=O)c3ccc(Cl)o3)CC2)n1,4.762%
7,N#Cc1ccc(NCCNc2ccc(C(F)(F)F)cn2)nc1,-10.16%
8,CCOCc1nc(N2CCOCC2)sc1C(=O)NCCCc1ccco1,102.3%
9,O=C(c1ccc[nH]1)N1CCC(c2nccn2Cc2ccncc2)CC1,-7.637%
10,CCn1c(C2CCCNC2)nn(CCn2cncn2)c1=O (stereo unspecified),98.85%
11,CNC(=O)COc1ccc(CNc2c(Cl)cccc2C#N)cc1,-7.522%
12,COCc1nc(C(=O)N2CCCC2c2c(C)nn(C)c2C)cs1 (stereo unspecified),3.792%
13,Cc1cc(C)n(C2CCCN(C(=O)Cc3csc(C)n3)C2)n1 (stereo unspecified),1.332%
14,CNC(=O)CN1CCCC1c1ccccc1Br (stereo unspecified),2.059%
15,OC(CNc1ncnc2c1CCNCC2)C(F)(F)F (stereo unspecified),-1.789%
16,N[C@@H]1CC[C@H](C(=O)NCc2ccc3nonc3c2)C1,-14.66%
17,CCCn1cc(C(=O)NCCc2ccncc2)c(C)n1,-13.4%
18,COc1ccc(CNC(=O)N2CCCC(Nc3ccccc3)C2)cn1 (stereo unspecified),-13.37%
19,CN1CCc2cc(C(CNS(=O)(=O)c3cccs3)N3CCCC3)ccc21 (stereo unspecified),-7.457%
20,CN(CCCc1cnn(C)c1)C(=O)Nc1cccc(C#N)c1,-5.075%
21,Cc1noc(C)c1CC(=O)N1CCCN(C)c2ccc(Cl)cc21,108.2%
22,O=C(Nc1ccccc1)N1C[C@H]2CC[C@@H]1CN(Cc1ccccc1)C2,-24.67%
23,CN(Cc1noc(C2CC2)n1)C1CCN(CCc2cccs2)C1 (stereo unspecified),86.2%
24,c1cnc(N2CCC(OCCN3CCCCC3)C2)nc1 (stereo unspecified),7.193%
25,O=C(Cn1cnc(NC(=O)c2ccccn2)n1)NCc1ccccc1,11.88%
26,CC(C)CCN1C2(CCN(C(=O)CN(C)C)C2)c2ccccc2S1(=O)=O.O=C(O)C(F)(F)F (stereo unspecified),95.71%

row,Compound,Percent Effect
1,CC(=O)NCCNC(=O)CN1CCN(Cc2nccn2C)C(C)C1 (stereo unspecified),1.772%
2,O=C(CC1CC1)N1CCC2(CCCN(c3ncccn3)C2)CC1,-10.65%
3,CC(C)(C)C(O)CN1CCN(C(=O)c2cccc3[nH]ncc23)CC1 (stereo unspecified),-4.967%
4,CC(C)N1CCC(NC(=O)NCCC(=O)NCc2ccccc2)C1 (stereo unspecified),-0.958%
5,c1cc(CNCC2CNc3ccnn3C2)cc(N2CCCCC2)n1 (stereo unspecified),12.93%
6,COc1ccc(CCC(C)Nc2cccc(SC)c2)cc1 (stereo unspecified),100.8%
7,COCc1cncc2c1CCN(C(=O)c1cscn1)C2,104.1%
8,COc1cccc(COCC(O)CN(C)c2ccc(C)cc2C)c1 (stereo unspecified),0.5373%
9,COc1ccccc1S(=O)(=O)N1CCC2(CC1)[C@H](O)C[C@@H]2O,-0.7897%
10,CC(Cn1ccnc1)NC(=O)NCCN1CCc2ccccc2C1 (stereo unspecified),3.376%
11,CCOC(C)C(=O)NS(=O)(=O)c1cccc2cc(C)cnc12 (stereo unspecified),6.301%
12,CCc1noc(CNc2cccc(C(=O)N3CCSCC3)c2)n1,10.06%
13,CN(CCn1ccc2ccccc21)C(=O)CS(C)(=O)=O,-3.366%
14,CCS(=O)(=O)N1CCC(c2nnc(CN3CCOCC3)n2C)CC1,4.44%
15,CN1CCc2nc3cc(C(=O)NCc4cccs4)ccc3c(=O)n2CC1,76.54%
16,CCCNC(=O)CN1CCCC1c1nc(Cc2ccc(F)cc2)no1 (stereo unspecified),-9.393%
17,Cc1ccc(CN2CCCC(c3cncc(C)n3)C2)cn1 (stereo unspecified),118.4%
18,CN(CC(=O)Nc1ccncc1)C1CCCN(c2cccnn2)C1 (stereo unspecified),95.39%
19,C=C(C)CN(CC)Cc1nc(C2CC2)no1,1.764%
20,COCCNC(=O)[C@H]1C[C@@](CC(C)C)(C(=O)O)N(C)[C@H]1c1cccnc1,-5.7%
21,Cc1nc(-c2noc3ccc(C(=O)NCCN4CCOCC4)cc23)cs1,-14.65%
22,CCC(CO)N(Cc1ccco1)C(=O)c1ccc(F)cc1Cl (stereo unspecified),-20.92%
23,O=C(NCc1cnc2n1CCN(Cc1ccsc1)CC2)C1CCC1.O=C(O)C(F)(F)F,-9.045%
24,CC1=N[C@@]2(CC[C@@H]3CN(Cc4ccccc4)C[C@@H]32)C(=O)N1CC1CC1.O=C(O)C(F)(F)F,87%
25,Cc1ccc(-c2[nH]c3ccccc3c2C(=O)O)c(C)c1,112.6%
26,CC(Sc1nnc(C2CC2)n1CC(N)=O)c1ccc(Cl)cc1 (stereo unspecified),0.3539%

row,Compound,Percent Effect
1,O=C1N(Cc2cccc(F)c2F)CCCC1(O)CNCC1CCCCC1 (stereo unspecified),-14.65%
2,Cn1cc(C(=O)N[C@H]2CN(Cc3nccs3)[C@@H]3CCCO[C@H]23)cn1.O=C(O)C(F)(F)F,-3.983%
3,O=C(NC[C@H]1CC[C@H](c2ccnc3ncnn32)CC1)c1ccccn1,132.7%
4,Cc1cc(OCC(=O)NS(=O)(=O)c2c(C)noc2C)ccc1Cl,-5.411%
5,CN(CC1CCCN(S(C)(=O)=O)C1)c1cnn(C)c1 (stereo unspecified),7.496%
6,CCN(CC)C(=O)CCNC(=O)c1c[nH]c2ccc(OC)cc12,24.42%
7,O=c1[nH]nc(CNc2cncc(Br)c2)[nH]1,-1.101%
8,O=C(NCc1ccc2c(c1)OCO2)[C@H]1C=CCN1c1ncccn1,120.2%
9,CN(C)c1ncc(CNC(=O)Nc2ccc(C(F)(F)F)cc2)n1C,20.28%
10,Cc1cccc(N2CC3(CCN(S(=O)(=O)C4CC4)C3)C2)n1.O=C(O)C(F)(F)F,2.181%
11,O=C(N1CCOCC1)N1C[C@@H]2OCCN(C(=O)c3ccco3)[C@@H]2C1,-0.4256%
12,COc1c(CNC2CCc3ccccc32)c(C)nn1C (stereo unspecified),132.3%
13,COc1cc(NC(=O)c2cc(C)sc2C)c(C(=O)N(C)C)cc1OC,-0.1136%
14,Cc1cccc(N2CCN(CCC(=O)NCc3ccc(C)s3)CC2)c1,3.46%
15,Fc1cccc(N2CCOC3(CCCN(c4cnccn4)C3)C2)c1 (stereo unspecified),11.27%
16,O=C(c1cccc2c1OCCO2)N1CCCC(n2ccnc2)C1 (stereo unspecified),-8.704%
17,Cc1ccc(C)c(NS(=O)(=O)c2cc3c(c(C(=O)O)c2)OCCO3)c1,110.3%
18,CCOC(=O)C1CCN(C(=O)CN2CCCC2c2cc(C)no2)CC1 (stereo unspecified),-7.861%
19,CCc1nnsc1C(=O)N1CCCN(Cc2cnn(C)c2)CC1,1.125%
20,Cc1nc(CN2CCN(C(=O)c3scnc3C)CC2)cs1,142.4%
21,O=C1CCC2(CCCN(C(=O)c3ncc[nH]3)C2)CN1CCc1c[nH]cn1 (stereo unspecified),2.094%
22,COc1cc(-c2cnnc(NCCSC)n2)cc(OC)c1OC,-5.891%
23,O=C(CN1CCCS1(=O)=O)Nc1ccc(OC2CCCC2)cc1,-0.8772%
